Assay results as given in ChEMBL document CHEMBL3988442, “University of Dundee, Small-Polar-MMV Screening Library” (2021).
About 13,000 (27%) of roughly 48,000 compounds showed an effect of 50% or more. The list shows a part of the results.

What follows are compounds tested on Wolbachia pipientis (assay: Anti-Wolbachia Cell-Based Screen). Details: 5 µM.
Type: functional
Parameters: scale not given: in the data most compounds retested in dose-response had high values
For `Cc1noc([C@]23COC[C@H]2CN(Cc2cc(C)on2)C3)n1.O=C(O)C(F)(F)F`, the “Percent Effect” value was 2.509%.
For `CN(C)C(=O)CN1CCCC2(CCN(c3ccc(C#N)cn3)C2)C1.O=C(O)C(F)(F)F` (stereo unspecified), the “Percent Effect” value was -7.726%.
For `Cc1ccc(CN2CC3(CCN(C(=O)c4cccnc4)C3)C2)o1.O=C(O)C(F)(F)F.O=C(O)C(F)(F)F`, the “Percent Effect” value was 90.74%.
`CN(Cc1ccccc1)c1ncccc1CNC1CN2CCC1CC2` (stereo unspecified) was tested, and the “Percent Effect” value was -8.195%.
In the case of `Cc1cccc(CN2CC[C@@H]3[C@@H]2CCN3C(=O)Cc2ccsc2)n1.O=C(O)C(F)(F)F.O=C(O)C(F)(F)F`, the “Percent Effect” value is reported as 119.7%.
With `CN1CCO[C@@H]2CN(C(=O)c3ccc4ncccc4c3)CC[C@@H]2C1.O=C(O)C(F)(F)F.O=C(O)C(F)(F)F` the “Percent Effect” value was -8.044%.
For `Cl.O=C(N[C@H]1CN[C@H]2CCCO[C@H]21)c1ccno1`, the “Percent Effect” value was -7.03%.
With `O=C(O)C(F)(F)F.O=C(O)C(F)(F)F.c1ccc(CN2CC[C@H]3CO[C@H](CNc4ncccn4)[C@H]3C2)cc1` the “Percent Effect” value was 109.8%.
With `Cc1cnc(NCCc2c[nH]cn2)nc1-c1ccnn1C` the “Percent Effect” value was -2.604%.
In the case of `Fc1ccccc1CO[C@@H]1C[C@H]2CN(c3ncccn3)CCN2C1.O=C(O)C(F)(F)F`, the “Percent Effect” value is reported as -0.171%.
For `CC(C)(C)CC(=O)N1C[C@@H]2C[C@H]1CN2.Cl`, the “Percent Effect” value was -16.89%.
For `CC(C)N1CC[C@@H]2OC[C@H](C(=O)Nc3cccnc3)C[C@@H]2C1.O=C(O)C(F)(F)F.O=C(O)C(F)(F)F`, the “Percent Effect” value was 84.8%.
In the case of `COC(=O)N1C[C@H]2CC[C@@H]1CN(Cc1ccncc1)C2`, the “Percent Effect” value is reported as -3.604%.
In the case of `CCOC(=O)[C@@H]1[C@H]2CN(C(=O)OC)CCN2C[C@H]1c1ccccc1`, the “Percent Effect” value is reported as 104.3%.
For `O=C(Cc1ccc(O)c(Cl)c1)N1CCN(CC2CC2)[C@@H]2CS(=O)(=O)C[C@@H]21`, the “Percent Effect” value was 2.879%.
For `Cn1cc(CN2C[C@H]3CCC[C@@]3(COc3ccccn3)C2)cn1.O=C(O)C(F)(F)F.O=C(O)C(F)(F)F`, the “Percent Effect” value was 101.4%.
For `CN(C)C[C@]12COC[C@H]1CN(Cc1ccccn1)C2.O=C(O)C(F)(F)F.O=C(O)C(F)(F)F.O=C(O)C(F)(F)F`, the “Percent Effect” value was -16.37%.
With `COc1ccccc1OCC(=O)N1CCN(Cc2noc(C)n2)CC1` the “Percent Effect” value was 5.502%.
With `CC(C)NC(=O)CN1CCSC2(CCCCC2)C1` the “Percent Effect” value was -91.97%.
With `O=C1CO[C@H]2CN(C3CCOCC3)C[C@H]2N1Cc1ccncc1` the “Percent Effect” value was -21.59%.
For `COc1nc(N2CCNCC2)ncc1Br`, the “Percent Effect” value was -8.9%.
In the case of `CC(C)NC(=O)c1ccc2c(c1)C1(CCN(C(C)C)CC1)C(=O)N2.O=C(O)C(F)(F)F`, the “Percent Effect” value is reported as 106.4%.
With `O=C1CCCN1CCN1CC=C(c2cnn(C3CCS(=O)(=O)C3)c2)CC1` (stereo unspecified) the “Percent Effect” value was -11.25%.
In the case of `COCc1cncc2c1CCN(Cc1cccs1)C2.O=C(O)C(F)(F)F.O=C(O)C(F)(F)F`, the “Percent Effect” value is reported as 82.87%.
In the case of `O=C(C1CCCCC1)N1C[C@@H]2CCNC[C@@H]21`, the “Percent Effect” value is reported as -27.82%.
With `CCCc1nc(N2CCCN3CCC[C@H]3C2)c2cnn(C)c2n1` the “Percent Effect” value was 64.99%.
With `CC(C)N1C(=O)C2(CCN(C)CC2)c2cc(F)ccc21.Cl` the “Percent Effect” value was -32.23%.
With `Cc1noc([C@]23COC[C@H]2CN(C(C)C)C3)n1.O=C(O)C(F)(F)F` the “Percent Effect” value was -9.217%.
`Fc1cccc(O[C@@H]2C[C@H]3CN(Cc4ccncc4)CCN3C2)c1.O=C(O)C(F)(F)F.O=C(O)C(F)(F)F.O=C(O)C(F)(F)F` was tested, and the “Percent Effect” value was -7.787%.
With `O=C1[C@H]2CN(C3CCOCC3)C[C@H]2CN1Cc1cccnc1` the “Percent Effect” value was -4.896%.
For `CCCN1C[C@H]2CC[C@@H]1CN(C(=O)Cc1c(C)nc(CC)[nH]c1=O)C2`, the “Percent Effect” value was 6.983%.
`Cc1cc(C)c(CNc2ncnc3ccsc23)c(=O)[nH]1` was tested, and the “Percent Effect” value was 1.6%.
For `CCN(CC)C[C@H]1CN2CC[C@H]1C[C@@H]2CNC(=O)Nc1ccsc1`, the “Percent Effect” value was 12.78%.
`COCCN1CCO[C@H]2[C@H](OCc3cccc(C)n3)CC[C@@H]21` was tested, and the “Percent Effect” value was 8.918%.
In the case of `C[C@@H]1C[C@@H]2CCN(Cc3nccs3)C[C@H]2O1`, the “Percent Effect” value is reported as -21.98%.
`CN(c1ncccc1C#N)C1CCN(CCc2ccccn2)CC1` was tested, and the “Percent Effect” value was 3.648%.
In the case of `COc1cccc(C2SCC(=O)Nc3ccsc32)c1` (stereo unspecified), the “Percent Effect” value is reported as -17.04%.
With `COc1ccccc1CC(C)N(C)CCS(C)(=O)=O` (stereo unspecified) the “Percent Effect” value was -4.195%.
With `CN(C)CCOCc1cncc2c1CCN(C1CCOC1)C2.O=C(O)C(F)(F)F.O=C(O)C(F)(F)F.O=C(O)C(F)(F)F` (stereo unspecified) the “Percent Effect” value was 106.1%.
In the case of `CC(C)Oc1ccc(C(O)CNCc2ccccc2C(F)(F)F)cc1` (stereo unspecified), the “Percent Effect” value is reported as -32.82%.
With `Cc1cccc(CN2CC3C[C@]3(NC(=O)c3ccoc3)C2)n1` (stereo partly specified) the “Percent Effect” value was -6.434%.
With `Cc1cc(CN2CC[C@H]3C(=O)N(c4ccsc4)CCO[C@H]3C2)no1.O=C(O)C(F)(F)F` the “Percent Effect” value was -15.71%.
`O=C(CC1CC1)N1C[C@H]2CCN[C@H]2C1` was tested, and the “Percent Effect” value was 112.4%.
In the case of `CO[C@H]1CCN(S(=O)(=O)N(C)C)[C@@H]2CN(Cc3cccnc3)C[C@H]12.O=C(O)C(F)(F)F.O=C(O)C(F)(F)F`, the “Percent Effect” value is reported as 0.8682%.
With `Cc1ccccc1CC(C)NCc1c(C)nn(C)c1N1CCOCC1.Cl` (stereo unspecified) the “Percent Effect” value was 6.405%.
For `Oc1cccc(CN2C[C@H]3CC[C@@H]2CN(Cc2ccncc2)C3)c1`, the “Percent Effect” value was -4.265%.
In the case of `CN(C)[C@@H]1CN(C(=O)Cc2ccccc2)[C@@H]2CCCO[C@H]12.O=C(O)C(F)(F)F`, the “Percent Effect” value is reported as 100.5%.
`Nc1ncccc1CN1C[C@@H]2CC[C@H](C1)N(CC1CC1)C2=O` was tested, and the “Percent Effect” value was 7.202%.
In the case of `CCC(C(=O)N1CCCSCC1)N1CCCC1=O` (stereo unspecified), the “Percent Effect” value is reported as 0.6755%.
With `CCCN1CCN(C(=O)c2cnccc2C)[C@H]2CS(=O)(=O)C[C@H]21` the “Percent Effect” value was -10.68%.
For `Cn1nc(-c2cccs2)cc1[C@H]1CN2CC[C@H]1C[C@@H]2CN`, the “Percent Effect” value was -6.528%.
In the case of `COCCN1C(=O)CC[C@@H]2[C@@H]1CCN2Cc1c(C)noc1C.O=C(O)C(F)(F)F`, the “Percent Effect” value is reported as 103.6%.
For `CC[C@@H]1N(Cc2ccccn2)CCC[C@]12CCC(=O)N2CCOC`, the “Percent Effect” value was 95.06%.
In the case of `Cc1nc(CN2CCC23CCN(C(=O)c2ccncc2)CC3)cs1`, the “Percent Effect” value is reported as -6.735%.
For `COc1cc(N2CCC[C@]3(C(=O)O)CN(C(C)C)C[C@@H]3C2)ncn1.O=C(O)C(F)(F)F`, the “Percent Effect” value was 8.121%.
In the case of `Cc1ccc(CN2C[C@@H]3CN(c4ncccn4)C[C@@H]3C2)cc1.O=C(O)C(F)(F)F`, the “Percent Effect” value is reported as 6.326%.
With `Cc1nc(CN2CCO[C@H]3CN(C(=O)c4ccncc4)C[C@H]32)cs1` the “Percent Effect” value was 6.304%.
`CN(Cc1cccnc1)[C@@H]1CN(CC2CC2)[C@@H]2CCCO[C@H]12.O=C(O)C(F)(F)F.O=C(O)C(F)(F)F.O=C(O)C(F)(F)F` was tested, and the “Percent Effect” value was -5.445%.
`Cc1noc(C)c1CN1CC[C@H]2[C@H]1CCN2CC1CCOCC1.O=C(O)C(F)(F)F.O=C(O)C(F)(F)F` was tested, and the “Percent Effect” value was 115.6%.
With `Oc1ccc(N2CCN(Cc3ccc(F)cc3Br)CC2)cc1` the “Percent Effect” value was 1.788%.
With `O=S(=O)(NC[C@H]1C[C@@H]2CCN1C[C@@H]2CN1CCCCC1)c1ccccc1` the “Percent Effect” value was -3.393%.
For `Cc1nnc(N2CCCC3(CN(Cc4ccncc4)CCO3)C2)o1.O=C(O)C(F)(F)F.O=C(O)C(F)(F)F` (stereo unspecified), the “Percent Effect” value was -4.396%.
`CCN1CCN(c2cncc(Cl)n2)CC1` was tested, and the “Percent Effect” value was 88.05%.
With `Cc1nnc(N2CCNCC2)c(C(N)=O)c1C` the “Percent Effect” value was -61.72%.
In the case of `N#Cc1cccc(N2CCCC3(CNCCO3)C2)n1.O=C(O)C(F)(F)F.O=C(O)C(F)(F)F` (stereo unspecified), the “Percent Effect” value is reported as 1.133%.
In the case of `COCCN1C[C@@H](C)[C@@]2(COCCN(C(=O)c3ccno3)C2)C1.O=C(O)C(F)(F)F`, the “Percent Effect” value is reported as 2.349%.
For `CN1CCN([C@@H]2CN(C(=O)Cc3ccsc3)[C@@H]3CCCO[C@H]23)CC1.O=C(O)C(F)(F)F.O=C(O)C(F)(F)F`, the “Percent Effect” value was -4.372%.
For `O=C(c1cccnc1-n1cncn1)N1CCC(Nc2ccccc2)CC1`, the “Percent Effect” value was 0.1986%.
With `COCCn1cncc1CN1CCC(C(C)=O)(c2ccccc2)CC1` the “Percent Effect” value was -9.89%.
`Cc1cc(C(F)(F)F)nc(N2CCN3CCCC3C2)n1` (stereo unspecified) was tested, and the “Percent Effect” value was 105%.
With `O=C(Nc1ccc(Cn2cccn2)cc1)N1CCC2(CC1)OCCO2` the “Percent Effect” value was -11.32%.
With `Cc1noc(C)c1CN1CCCC2(CCN(C(=O)C3CC3)C2)C1` (stereo unspecified) the “Percent Effect” value was 106.9%.
In the case of `COCCNC(=O)[C@@]12CCO[C@@H]1CCN(Cc1c(C)noc1C)C2.O=C(O)C(F)(F)F`, the “Percent Effect” value is reported as -6.3%.
`Cc1csc(CN2CC[C@H]3C[C@H](c4ccncn4)O[C@@H]3C2)n1` was tested, and the “Percent Effect” value was 0.9996%.
With `Cc1csc([C@@H]2C[C@@H]3CCN(Cc4cc(C)on4)C[C@H]3O2)n1` the “Percent Effect” value was 98.39%.
With `Cc1nc(CN2CCN(C(=O)Cc3cccc(Cl)c3)CC2)no1` the “Percent Effect” value was 6.745%.
With `CC(C)CN1C(=O)CO[C@@H]2CNC[C@H]21` the “Percent Effect” value was -9.19%.
With `Cc1cc(CN2C[C@@H]3CCCO[C@@H]3[C@H](N(C)C(C)C)C2)no1.O=C(O)C(F)(F)F.O=C(O)C(F)(F)F` the “Percent Effect” value was -6.146%.
In the case of `Cc1cccc(CO[C@@H]2C[C@H]3CN(c4ncccn4)CCN3C2)n1.O=C(O)C(F)(F)F.O=C(O)C(F)(F)F.O=C(O)C(F)(F)F`, the “Percent Effect” value is reported as -11.39%.
With `CCN1CCC2(CCC1=O)CN(c1ccnc(SC)n1)CCN2C` (stereo unspecified) the “Percent Effect” value was -2.766%.
In the case of `O=C(C1CCC1)N1CCO[C@@H]2CNC[C@@H]21`, the “Percent Effect” value is reported as 7.79%.
For `Cc1ccc(CN2C[C@@H](OCc3ccccn3)[C@H]3COC[C@H]32)o1.O=C(O)C(F)(F)F.O=C(O)C(F)(F)F`, the “Percent Effect” value was 91.93%.
In the case of `CCNCCc1nc2cc(F)ccc2[nH]1.Cl`, the “Percent Effect” value is reported as -10.45%.
For `COCCN1CCN(Cc2cccnc2)[C@H]2CS(=O)(=O)C[C@H]21`, the “Percent Effect” value was 6.429%.
With `Cc1cccc(CN2C[C@@H]3COC[C@H](NS(C)(=O)=O)[C@@H]3C2)n1.O=C(O)C(F)(F)F.O=C(O)C(F)(F)F` the “Percent Effect” value was 86.62%.
In the case of `O=S1(=O)N(c2ccccc2)C[C@H](O)[C@]12CCNC2`, the “Percent Effect” value is reported as 107%.
